# Data taken from PubChem BioAssay AID2549 (National Center for Advancing Translational Sciences (NCATS), 2010).
# Values joined by “and” are separate entries in the source; they are usually repeats but may differ in a detail not shown here. Equal entries are not always repeated. Out of some 240,000 compounds screened, about 1,300 (0.54%) were called active. Another 1% or so got no clear call; they are omitted. The call rests on the fitted dose curve; in most records, active means well fitted inhibition curve with a large enough effect; inconclusive means small, poorly fitted or top-dose-only effect; inactive means flat fitted curve, though single readings scatter. The sample as a whole holds a higher share of actives than the screen did. More than one record can exist for a structure, and the calls need not agree.
# Molecular target: ATP-dependent DNA helicase Q1 (Homo sapiens) (UniProt P46063)
# Assay: qHTS Assay for Inhibitors of RecQ-Like Dna Helicase 1 (RECQ1); further: nearly all actives have a fitted effect of over 30% in size;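 on activity, negative = inhibition: plate controls were vehicle for no effect and no enzyme for full effect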
# Conditions: RECQ1 DNA unwinding, red fluorescence kinetic read; series mostly up to 57.3 µM; activity, negative = inhibition: at the top concentration
# Outline: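 50 nM RECQ1T1 preincubated 15 min with compound in Tris pH 8.0 buffer with MgCl2, DTT, Tween-20 and 2.5 ug/ml poly(dI-dC); started with 200 nM TAMRA/BHQ-2 forked duplex and 2 mM ATP. Unwinding read as fluorescence (525/598 nm), two reads 2 h apart.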
# Potency means the concentration at half of the fitted maximal effect.
# ATP-dependent DNA helicase Q1 (Homo sapiens), sequence (P46063 whole entry, looked up): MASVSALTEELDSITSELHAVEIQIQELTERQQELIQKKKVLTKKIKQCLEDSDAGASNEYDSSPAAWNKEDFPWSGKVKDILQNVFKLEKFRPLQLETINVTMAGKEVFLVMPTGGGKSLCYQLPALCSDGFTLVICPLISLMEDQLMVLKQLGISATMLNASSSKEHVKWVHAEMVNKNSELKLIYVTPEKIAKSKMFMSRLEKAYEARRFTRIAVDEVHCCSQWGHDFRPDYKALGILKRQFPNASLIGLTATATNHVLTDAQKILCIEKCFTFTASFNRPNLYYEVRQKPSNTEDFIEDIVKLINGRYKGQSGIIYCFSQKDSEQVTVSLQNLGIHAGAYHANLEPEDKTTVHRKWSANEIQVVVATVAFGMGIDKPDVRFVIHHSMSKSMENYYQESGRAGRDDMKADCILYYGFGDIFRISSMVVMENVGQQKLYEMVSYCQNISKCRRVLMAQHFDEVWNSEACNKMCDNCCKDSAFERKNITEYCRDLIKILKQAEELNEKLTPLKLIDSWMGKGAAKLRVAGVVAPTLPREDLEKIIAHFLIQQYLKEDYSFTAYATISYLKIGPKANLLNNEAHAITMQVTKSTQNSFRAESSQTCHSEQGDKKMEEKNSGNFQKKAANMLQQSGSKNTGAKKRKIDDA
Compound,Potency,"activity, negative = inhibition",outcome
CCOC(=O)C(C)Sc1nnc(CSc2nc3nc(C)cc(C)n3n2)o1 (stereo unspecified),–,-0.989% (inactive),–
O=C(NNC(=O)c1cc2c(s1)CCCC2)c1ccccc1,–,1.32% (inactive),–
NC(=O)c1sc(-c2ccsc2)cc1N,–,–,inactive
CC12CCC(C(=O)N(c3cccc(Cl)c3)C1=O)C2(C)C (stereo unspecified),–,3.9% (inactive),–
O=[N+]([O-])c1ccc(C=Nc2ccc(Cl)cc2Cl)s1,25.1 µM (active),–,–
O=[N+]([O-])c1cccc(Nc2c3ccccc3nc3ccccc23)c1,–,-1.8% (inactive),–
O=C(N/N=C/C=C/c1ccco1)c1cccs1,35.5 µM (active),–,–
Cc1cs/c(=N\N=C\c2ccc(O)cc2)n1Cc1ccco1,–,–,inactive
Cc1ccc(Nc2c3c(nc4ccccc24)CCC3)cc1,–,-5.59% (inactive),–
CC1=C(/C=C/C(C)=C/C=C/C(C)=C/C=C/C=C(C)/C=C/C=C(C)/C=C/C(=O)[C@]2(C)C[C@@H](O)CC2(C)C)C(C)(C)C[C@H](O)C1,–,–,inactive
CCOc1ccccc1/C=c1\sc2nc(-c3ccco3)nn2c1=O,–,-5.09% (inactive),–
COc1ccc(Cl)cc1NC(=O)Cn1nc(-c2ccc(C)cc2)n(C)c1=S,–,-2.73% (inactive),–
C[C@@H]1C(c2ccc(F)cc2)=NN(c2ccc(Br)cc2)[C@H]1C(=O)N1CCOC1=O,25.1 µM (active),–,–
COc1ccc(/C=N/NC(=O)c2ccncc2)cc1CN1CCCc2ccccc21,–,-10.1% (inactive),–
CCOC(=O)CC1C(=O)NCCN1C(=O)COc1ccc(Br)cc1C (stereo unspecified),–,-8.2% (inactive),–
CCCCCC(O)c1cccc(OCc2ccc3ccccc3n2)c1 (stereo unspecified),inactive and 28.2 µM (active),–,–
O=C(NN1C(=O)C2C(C1=O)C1C=CC2C12CC2)c1ccccc1Cl (stereo unspecified),–,-3.11% (inactive),–
NCCCCC(N)C(=O)O (stereo unspecified),–,-3.84% (inactive),–
COc1ccc2c(=O)cc(-c3ccccc3)oc2c1O,–,–,inactive
O=C(CCCN1C(=O)/C(=C/c2ccco2)SC1=S)Nc1ccccc1,–,-20% (inactive),–
COC(=O)c1ccc(S(=O)(=O)N2CCC(c3nc4ccccc4o3)CC2)cc1,–,-1.82% (inactive),–
Cc1ccc(C)c(CSc2nc(-c3ccco3)nc3c2c(=O)n(C)c(=O)n3C)c1,–,-6.89% (inactive),–
Cc1cc(=O)[nH]c(=S)[nH]1,–,–,inactive
CCc1nnc(NC(=O)c2cccc(S(=O)(=O)N(C)c3ccc(OC)cc3)c2)s1,–,-3.08% (inactive),–

Compound,Potency,"activity, negative = inhibition",outcome
CN(c1ccccc1)c1ccc(/C=c2\s/c(=C(/C#N)C(=O)C(C)(C)C)n(Cc3ccco3)c2=O)cc1,17.8 µM (active),–,–
O=C(COC(=O)C12CC3CC(CC(C3)C1)C2)NCc1ccco1,–,-0.842% (inactive),–
Oc1ccc(-c2c(-c3ccccc3)nn3c(C(F)(F)F)cc(C(F)(F)F)nc23)cc1,–,8.87% (inactive),–
CC(C)(C)N(Cc1ccccc1)C(=O)COC(=O)CCc1c[nH]c2ccccc12,–,-1.03% (inactive),–
CCOc1ccc(NC(=O)CCC(=O)N/N=C/c2ccc([N+](=O)[O-])s2)cc1,–,–,inactive
H-EHIPA-OH,–,-4.14% (inactive),–
CCN1C(=O)c2cccc3c(N)ccc1c23,–,-7.81% (inactive),–
COc1ccc(C2/C=C\CN(C(=O)c3ccc(C)cc3)C(Cc3ccccc3)C(=O)N2Cc2ccc(F)cc2)cc1 (stereo unspecified),–,–,inactive
O=c1nc2s/c(=C\c3ccco3)c(=O)n2nc1Cc1ccccc1,5.01 µM (active),–,–
S=C(NCCc1ccccc1)N1CCn2cccc2C1c1ccncc1 (stereo unspecified),–,–,inactive
CCCC(=O)Nc1c(O)c2ccccc2[nH]c1=O,–,-7.38% (inactive),–
C=CCn1c(SCc2csc(C)n2)nc2scc(-c3ccc(C)o3)c2c1=O,–,–,inactive
Cc1ccc(NC(=O)CSc2nnc(CNC(=O)c3ccccc3F)o2)cc1,–,-3.3% (inactive),–
Cc1noc(C)c1-c1ccc2ncnc(NCc3ccc4[nH]ccc4c3)c2c1,–,17.6% (inactive),–
Cc1cccc(N=C2NC(=O)/C(=C/c3cn(C)c4ccccc34)S2)c1,–,-12.2% (inactive),–
CC[C@H](C)[C@H](NC(=O)[C@H](Cc1ccc(O)cc1)NC(=O)[C@@H](NC(=O)[C@H](CCCN=C(N)N)NC(=O)[C@@H](N)CC(=O)O)C(C)C)C(=O)N[C@@H](Cc1cnc[nH]1)C(=O)N1CCC[C@H]1C(=O)N[C@@H](Cc1ccccc1)C(=O)O,–,14.2% (inactive),–
COc1cc(C(=O)NCc2nnc(SCC(=O)Nc3nc4ccc(C)cc4s3)o2)cc(OC)c1OC,39.8 µM (active),–,–
CCCCCOC(=O)NCCOC(=O)Nc1ccc(C(=O)OCC)cc1,–,-10.1% (inactive),–
COc1ccc(C(CCN2CCOCC2)c2c(OC)cc(OC)c3c2OC(=O)CC3c2ccc(OC)cc2)cc1 (stereo unspecified),–,-5.93% (inactive),–
Cc1sc2nc(CSCC(=O)Nc3c(Cl)cccc3Cl)[nH]c(=O)c2c1C,–,-7.69% (inactive),–
O=C(Nc1cc(C(=O)Nc2ccc(S(=O)(=O)O)cc2)cc(C(=O)Nc2ccc(S(=O)(=O)O)cc2)c1)Nc1cc(C(=O)Nc2ccc(S(=O)(=O)O)cc2)cc(C(=O)Nc2ccc(S(=O)(=O)O)cc2)c1,–,9.47% (inactive),–
O=S(O)S(=O)(=O)O,–,-3.85% (inactive),–
O=C1CN(Cc2ccccc2)S(=O)(=O)c2ccccc21,–,-2.98% (inactive),–
CC(C)C1N=C2c3ccccc3N=C(SCC(=O)c3ccc(O)c(O)c3)N2C1=O (stereo unspecified),14.1 µM (active),–,–

Compound,Potency,"activity, negative = inhibition",outcome
CCOCCOC(=O)C(C)Oc1ccc(Oc2ncc(C(F)(F)F)cc2Cl)cc1 (stereo unspecified),–,-19.4% (inactive),–
CCc1nnc(NC(=O)c2sc3nc(C)cc(COC)c3c2N)s1,–,-2.43% (inactive),–
CC12CCC(C(=O)N(NC(=O)c3ccccc3O)C1=O)C2(C)C (stereo unspecified),39.8 µM (active),–,–
O=C1OCCN1C(=O)[C@H]1[C@H](c2ccc(F)cc2)C(c2ccccc2)=NN1c1ccc(Br)cc1,–,-15.4% (inactive),–
Cc1ccccc1NC(=O)CN1C(=O)N/C(=C\c2cccn2-c2cccc(C(=O)O)c2)C1=O,14.1 µM (active),–,–
Oc1cc(O)c2c(c1)OC(c1ccc(O)c(O)c1)C(O)C2 (stereo unspecified),14.1 µM (active),–,–
CCN=C1SC(CC(=O)Nc2ccc(C)cc2)C(=O)N1CC (stereo unspecified),–,-10.1% (inactive),–
C=C1CCN(C(CC(C)C)C(=O)NCc2cc(OC)c(OC)c(OC)c2)S(=O)(=O)c2ccccc21 (stereo unspecified),–,–,inactive
C=CCNC(=S)NNC(=O)c1cc(Cl)ccc1OC,–,-9.23% (inactive),–
c1ccc(C2CNCc3c2ccc2ccccc32)cc1 (stereo unspecified),–,–,inactive
O=C(NCc1ccccn1)c1ccc2nc(-c3ccco3)c(-c3ccco3)nc2c1,15.8 µM (active),–,–
Cc1ccccc1-c1nnc(SCC(=O)NCc2ccc3c(c2)OCO3)n1C,–,–,inactive
O=[N+]([O-])c1ccc(N2CCSCC2)cc1O,–,-5.86% (inactive),–
O=P(O)(O)C(O)c1ccc2ccccc2c1 (stereo unspecified),–,-4.2% (inactive),–
O=[N+]([O-])c1ccccc1S(=O)(=O)Nc1cccc2cccnc12,inactive,–,–
NC(=O)COC(=O)/C=C/c1ccc2ccccc2n1,–,-3.52% (inactive),–
O=C(Nc1ccc(Cl)cc1)Nc1nnc(/C=C/c2ccccc2)s1,–,–,inactive
CN(C(=O)COC(=O)c1cc(-c2ccco2)nc2ccccc12)C1CCS(=O)(=O)C1 (stereo unspecified),14.1 µM (active),–,–
Cc1cccn2c(=O)c(/C=C3\SC(=S)N(CC(C)C)C3=O)c(NCCCOC(C)C)nc12,–,2.64% (inactive),–
O=C1c2ccccc2C(=O)N1CCCc1nc(-c2ccccc2)no1,–,–,inactive
CCOC(=O)C(CC)/C(C)=N\NC(=O)c1cccc(C)c1 (stereo unspecified),–,3.83% (inactive),–
C[C@@H]1O[C@@H](OC[C@H]2O[C@@H](Oc3cc(O)c4c(c3)O[C@H](c3ccc(O)c(O)c3)CC4=O)[C@H](O)[C@@H](O)[C@@H]2O)[C@H](O)[C@H](O)[C@H]1O,–,-12.6% (inactive),–
O=c1cc(CCl)nc2scc(-c3ccccc3)n12,–,-7.89% (inactive),–
